# The sample as a whole holds a higher share of hits than the screen did.
# ERp5 block = ERp5 (human) disulfide isomerase inhibition | Q15084 | ERp5 insulin aggregation, absorbance 650 nm, 90 min | inhibition, % at 9.99 µM | 0.05% of 350,000 active;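 active = mean replicate inhibition above about 25%, with every replicate also reaching it, limit read from the data, passing the limit was not always enough; inconclusive = only one of those two criteria met; inactive = neither criterion met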
# SIRT5 inh = inhibitors of human sirtuin-5 desuccinylase | inhibition, % at 15 µM | AID 652115 | 1.1% of 330,000 active | Purified SirT5, succinyl-peptide AMC, trypsin-coupled fluorescence; in the data active = inhibition above about 15%; inconclusive = no clear call, values can overlap the other calls
# PDI inh = inhibitors of human protein disulfide isomerase. inhibition, % at 10 µM. P07237. 0.052% of 350,000 active. PDI insulin aggregation turbidity, A650, 90 min;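 active = mean inhibition across replicates of 30% or more, whatever share of single replicates reach that level; inconclusive = mean inhibition below 30% while every single replicate reaches 30%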
# Target sequence (P07237 whole entry, looked up): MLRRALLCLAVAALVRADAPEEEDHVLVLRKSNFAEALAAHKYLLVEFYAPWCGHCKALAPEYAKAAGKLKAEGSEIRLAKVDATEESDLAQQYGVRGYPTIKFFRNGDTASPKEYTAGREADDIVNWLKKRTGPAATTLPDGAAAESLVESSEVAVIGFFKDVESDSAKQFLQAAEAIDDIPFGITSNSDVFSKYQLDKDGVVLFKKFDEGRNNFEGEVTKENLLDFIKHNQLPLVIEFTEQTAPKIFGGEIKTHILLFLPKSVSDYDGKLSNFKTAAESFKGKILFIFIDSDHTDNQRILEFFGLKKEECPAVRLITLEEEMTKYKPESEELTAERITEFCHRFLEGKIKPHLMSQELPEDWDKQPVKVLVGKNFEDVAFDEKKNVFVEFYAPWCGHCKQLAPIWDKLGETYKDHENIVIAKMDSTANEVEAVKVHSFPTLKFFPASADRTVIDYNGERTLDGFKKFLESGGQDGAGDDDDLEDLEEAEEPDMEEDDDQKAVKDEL
# HDAC3 inhib = blocks human histone deacetylase 3 | O15379 | recombinant HDAC3, fluorogenic peptide/trypsin coupled, fluorescence | inhibition, % at 8.3 µM | 0.15% of 320,000 active | AID 2718; in the data active = inhibition above about 26%, passing the limit was not always enough; inconclusive = no clear call, values can overlap the other calls
# ERAP1 HTS inh = ERAP1 (human) enzyme inhibition; Q9NZ08; recombinant ERAP1, Leu-AMC fluorescence, 60 min; inhibition, % at 10.7 µM; 0.15% of 340,000 active; AID 652197;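 active = mean replicate inhibition of at least 30%, or all replicates individually reaching that 30% level; inactive = mean below 30% and not every replicate reaching it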;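 also: 0% = neutral control wells and 100% = L-leucinethiol positive control wells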
# * hit, by the source's call; ? = inconclusive; / = no result shown; ! = not active in a repeat.
SMILES,ERp5 block,SIRT5 inh,PDI inh,HDAC3 inhib,ERAP1 HTS inh
O=C1S/C(=C\C=C\c2ccco2)C(=O)N1c1ccc(O)cc1,-1.2,4.9,12.3,0.2,8.5
Nc1cc(OC(=O)c2ccc(F)cc2)nn1S(=O)(=O)c1ccccc1,3.2,0.6,4.3,58.7*,0.9
CN(C)CC(=O)N1[C@H](CO)[C@H](c2ccccc2)C12CN(CCC(F)(F)F)C2,-2.7,13.0,/,/,1.1
CCCc1cc(=O)[nH]c(SCC(=O)CSc2nc(CCC)cc(=O)[nH]2)n1,0.9,3.2,7.0,45.2*,1.3
COCC#Cc1ccc2c(c1)O[C@H](CN(C)Cc1cccnc1)[C@H](C)CN([C@@H](C)CO)S2(=O)=O,-4.5,-0.9,/,/,2.7
COc1ccc(NC(=O)Nc2ccc3c(c2)OC[C@H](C)NC[C@H](C)[C@@H](OC)CN(C)C3=O)cc1,/,-1.6,/,/,-0.8
C[C@@H]1CCCCO[C@@H](CN(C)S(=O)(=O)c2cn(C)cn2)[C@@H](C)CN([C@@H](C)CO)C(=O)c2cc(NS(=O)(=O)c3cn(C)cn3)ccc2O1,-4.0,-1.0,/,/,3.0
C/C=C/c1ccc2c(c1)O[C@@H](CN(C)C)[C@@H](C)CN([C@@H](C)CO)S2(=O)=O,-3.3,-5.0,/,/,-1.3
COc1ccc(NC(=O)N(C)C[C@H]2Oc3c(NC(=O)c4nc5ccccc5s4)cccc3C(=O)N([C@@H](C)CO)C[C@@H]2C)cc1,-7.2,-3.0,/,/,-0.2
CCCN(CC(=O)Nc1ccccc1C)C(=O)c1ccc(S(=O)(=O)N2CCCCCC2)cc1,-1.7,2.3,2.9,2.7,0.8
COc1ccccc1S(=O)(=O)N(C)C[C@@H]1Oc2cc(C#CCC(C)C)ccc2S(=O)(=O)N([C@H](C)CO)C[C@@H]1C,-8.6,22.9*!,-0.9,/,8.1
CCN1/C(=C/C=C/c2sc3ccccc3[n+]2CC)Sc2ccccc21,/,/,-5.1,-0.5,/
C[C@H]1CCCCO[C@H](CN(C)S(=O)(=O)c2ccc(Cl)cc2)[C@@H](C)CN([C@@H](C)CO)C(=O)c2cc(NS(=O)(=O)c3ccc(F)cc3)ccc2O1,-3.3,23.5*,/,/,3.0
CCOC(=O)c1c(C)[nH]c(C)c1C(=O)COC(=O)c1cc2ccccc2cc1O,2.9,111.6*,-3.6,0.2,0.6
C[C@@H]1CCCCO[C@@H](CN(C)Cc2ccc(Cl)c(Cl)c2)[C@@H](C)CN([C@@H](C)CO)C(=O)c2cc(NC(=O)NC3CCCCC3)ccc2O1,1.4,15.9*,/,/,-2.7
CCCC#Cc1ccc2c(c1)O[C@@H](CN(C)C(=O)Nc1ccc(OC)cc1)[C@H](C)CN([C@@H](C)CO)S2(=O)=O,17.4,9.6,/,/,1.2
COc1ccc(NC(=O)N(C)C[C@H]2Oc3c(NC(=O)c4nc5ccccc5s4)cccc3C(=O)N([C@@H](C)CO)C[C@H]2C)cc1,-3.4,20.3*!,0.2,6.9,2.1
Cc1ccc(C)c(NC(=O)COC(=O)CC2CC3CCC2C3)c1 (stereo not drawn),0.3,-2.1,-1.5,2.6,0.1
NC(=O)[C@H]1CC2(CC(c3cccc(NC(=O)[C@H]4CCC(=O)N4)c3)=NO2)CN1C(=O)c1cc([N+](=O)[O-])cc([N+](=O)[O-])c1 (stereo partly drawn),3.6,1.3,-2.2,39.1*,-1.8
COc1ccc(/C(N)=N/OC(=O)COc2ccccc2Cl)cc1,-1.6,-4.7,6.4,-0.5,0.6
COc1ccccc1C1Nc2ccccc2NC2=C1C(=O)CC(C)(C)C2 (stereo not drawn),5.6,4.8,-8.8,8.1,-3.0
Cc1ccc2cc(/C=C(\C#N)C(N)=O)c(N3CCCCC3)nc2c1,2.8,-5.0,0.2,-6.1,-0.4
O=C(C[C@@H]1C=C[C@@H](NC(=O)CN2CCOCC2)[C@H](CO)O1)NCCc1ccccc1,-5.8,-0.8,/,/,0.2
CCN(C[C@H]1N[C@@](C)(C(=O)OC)[C@H]2C(=O)N(C)C(=O)[C@@H]12)C(=O)c1ccc(F)cc1,-5.2,27.8*,9.4,/,-1.9
CCc1ccc(CN(C)CCc2ccccn2)cc1,3.7,20.8*,18.6,5.0,1.8
SMILES,ERp5 block,SIRT5 inh,PDI inh,HDAC3 inhib,ERAP1 HTS inh
COc1cc(Cl)c(S(=O)(=O)N2CCCC2)cc1Cl,1.3,-4.0,-11.3,1.9,-0.2
Cc1ccc(NC(=O)c2ccc(-n3cncn3)c([N+](=O)[O-])c2)cc1,/,/,7.6,-5.4,/
Cc1ccc(Nc2nc(-c3c(C)nc4ncccn34)cs2)cc1,/,/,-0.3,0.6,/
C[C@H]1CN([C@@H](C)CO)C(=O)Cc2cc(NC(=O)Nc3ccc4c(c3)OCO4)ccc2O[C@@H]1CN(C)C(=O)Nc1ccc(C(F)(F)F)cc1,8.5,8.9,/,/,6.5
Cc1cc(OCC(F)(F)C(F)(F)C(F)(F)C(F)(F)C(F)(F)C(F)F)nc(N)n1,/,/,8.9,/,/
C[C@H]1CN([C@@H](C)CO)C(=O)Cc2cc(NC(=O)CCN3CCOCC3)ccc2O[C@@H]1CN(C)CC1CCCCC1,4.7,/,/,/,0.2
CCCC#Cc1ccc2c(c1)O[C@H](CN(C)C(=O)Nc1ccc(OC)cc1)[C@@H](C)CN([C@@H](C)CO)S2(=O)=O,-9.7,17.9*,/,/,0.3
C[C@@H]1CN([C@@H](C)CO)C(=O)c2cc(-c3cccc(F)c3)cnc2O[C@H]1CN(C)Cc1ccccn1,-1.6,-1.8,/,/,2.9
c1ccc(CCCNc2ncnc3nc[nH]c23)cc1,-2.3,17.7*,-8.7,0.1,-3.9
COc1ccc(NC(=O)N(C)C[C@H]2Oc3cc(C#CCC(C)C)ccc3S(=O)(=O)N([C@@H](C)CO)C[C@H]2C)cc1,2.9,25.8*,/,/,1.3
COc1ccc(NC(=O)Nc2ccc3c(c2)C(=O)N([C@H](C)CO)C[C@@H](C)[C@@H](CN(C)C(=O)Nc2ccc(C(F)(F)F)cc2)O3)cc1,-2.7,15.3*,/,/,-0.1
Cc1ccc(S(=O)(=O)N[C@@H]2CC[C@H](CCNC(=O)Nc3ccc(Cl)cc3)O[C@@H]2CO)cc1,-2.1,-3.0,/,/,0.3
Nc1cc2c(cc1Cl)-c1ccccc1C2=NO,-11.7,23.7*,-12.8,/,-0.2
Cc1csc(CNc2ncnc3ccc(-c4cccc(Cl)c4)cc23)c1,2.7,34.3*,16.2,4.8,-1.6
C[C@H](CO)N1C[C@H](C)[C@@H](CN(C)Cc2ccc(C(=O)O)cc2)Oc2cc(/C=C/c3ccccc3)ccc2S1(=O)=O,-6.0,103.9*,/,/,0.6
CO[C@H]1CN(C)C(=O)c2ccc(NC(C)=O)cc2OC[C@@H](C)N(CC2CC2)C[C@@H]1C,1.0,-1.1,/,/,2.5
C[C@H]1CN([C@@H](C)CO)C(=O)Cc2cc(NC(=O)C3CCCCC3)ccc2O[C@@H]1CN(C)C(=O)Nc1ccccc1,-2.0,-4.5,/,/,-0.6
O=C(Oc1cc(=O)n2ccccc2n1)c1ccccc1,2.3,-0.4,-10.2,38.2*,-2.4
COc1cccc(CN2CC(C(=O)N(C)CCc3ccccc3)CCC2=O)c1 (stereo not drawn),-7.8,0.2,-3.4,-0.7,2.5
COCC#Cc1cnc2c(c1)C(=O)N([C@@H](C)CO)C[C@H](C)[C@@H](CN(C)C(=O)NC1CCCC1)O2,49.8*,2.4,/,/,1.2

# Compound activity: PubChem BioAssay, Broad Institute
